# According to the supplement of paper PMC6555819:
# Columns and labels:
# Experiment in all cases: PBM binding z-score (relative to random genomic background probes); higher = stronger binding; sequences stand for … in GC…GCGATTGACAGCGTAGAATGAAGG
# [1] = system: FXR:RXRa (NR concentration 270 nM, RXRa partner concentration 90 nM)
# Procedure, shortened: (§1)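 Random background probes are the reference for binding z-scores. These scores derive from regression-normalized fluorescence on custom Agilent 4×180K protein-binding microarrays incubated 1 h with ligand-free nuclear receptor dimers. Binding was detected with antibodies against each partner (one per run).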
# [2] = system: LXRa:RXRa (NR concentration 270 nM, RXRa partner concentration 90 nM)
# Procedure, shortened: as §1
# [3] = system: LXRa homodimer (NR concentration 270 nM)
# Procedure, shortened: as §1
# [4] = system: LXRb:RXRa (NR concentration 270 nM, RXRa partner concentration 90 nM)
# Procedure, shortened: as §1
# [5] = system: LXRb homodimer (NR concentration 270 nM)
# Procedure, shortened: as §1
# [6] = system: PPARa:RXRa (NR concentration 270 nM, RXRa partner concentration 90 nM)
# Procedure, shortened: as §1
# [7] = system: PPARg:RXRa (NR concentration 180 nM, RXRa partner concentration 90 nM)
# Procedure, shortened: as §1
# [8] = system: PPARg:RXRa 270nM:90nM, anti-RXR (NR concentration 270 nM, RXRa partner concentration 90 nM)
# Procedure, shortened: as §1
# [9] = system: PPARg:RXRa 30nM:10nM, anti-RXR (NR concentration 30 nM, RXRa partner concentration 10 nM)
# Procedure, shortened: as §1
# [10] = system: PPARg:RXRa 90nM:30nM, anti-RXR (NR concentration 90 nM, RXRa partner concentration 30 nM)
# Procedure, shortened: as §1
Sequence,PBM binding z-score [1],PBM binding z-score [2],PBM binding z-score [3],PBM binding z-score [4],PBM binding z-score [5],PBM binding z-score [6],PBM binding z-score [7],PBM binding z-score [8],PBM binding z-score [9],PBM binding z-score [10]
TCTTGTAGATCAACGGGAGGTTAAGAAAGATCGA,0.553,1.31,0.00977,1.17,0.12,1.49,-0.121,1.58,2.52,2.01
GCTAGTTGGTCAGTAGAAGGTCACACACCGGTCG,1.88,2.35,2.32,2.24,0.231,2.69,1.13,2.23,0.306,1.54
CCTAGCAGGCCAATCTGGGCCACTCAAGGCTTGA,-0.284,-0.644,-0.799,-1.18,-1.02,0.492,-0.0153,-0.364,-1.32,-1.08
ATATGTAGGTTACATCCGGGTCATACAGGCTATG,2.09,4.15,1.41,2.85,0.809,4.64,6.34,5.27,2.96,4.81
CGTCCAAGGTCAATGCTAGGTCAGCGAAAGCATT,6.63,5.79,2.77,4.08,1.43,5.16,4.44,4.73,1.24,3.25
GGAACGAGGGCAAAGTTGACAGCATCTGTCGACG,2.02,1.27,-0.425,1.25,-0.409,4.78,8.22,7.66,7.72,8.34
ACTAGCAGGCCTAGGGTCACTCAAGATTAGTCCG,1.77,1.89,-0.469,1.82,-0.871,2.81,1.99,3.41,1.39,2.89
CCTAGTTGGTCAAGGTTACACACGCTATAGGTAC,1.22,1.09,0.67,1.4,0.618,1.79,1.82,2.2,0.763,1.81
TTACCAAGGTGAAGGTAGTTGATCCCTCTGTAGA,0.475,0.286,-0.482,0.307,-0.931,1.44,0.324,1.29,0.219,0.784
TCTATTATTTGAAGGGCAACCGACGAGTCCGTTT,1.12,1.55,1.32,1.35,0.721,1.29,0.336,2.22,4.08,3.41
CCTTCCGGGTCACGAGGTTATAGCACGACGAGCG,5.95,4.51,0.67,3.92,0.139,5.88,7.46,6.88,3.82,6
CGTCCAAGGTCAGCAGCTCAGTGAAAGCGACGTG,5.06,3.06,-0.124,2.14,-0.454,4,1.68,2.61,0.139,1.47
AGAATGAGGTTATACGTAGATCAGGAAAGAAAGT,2.11,1.99,0.118,1.76,0.0606,3.08,2.02,1.97,0.878,1.47
AGAATGCGGTTACCAAAGATCAGGGAAACGCTTG,-0.546,1.96,-0.607,-0.204,-0.992,0.0564,0.562,0.104,-0.151,-0.17
GCTCGGAGGACAAGGTCAGACCTTTGTCCGTAGA,2.03,2.52,-0.219,1.95,0.0255,3.08,1.88,2.61,-0.0164,1.74
TCAGACAAGTGAAGGTAACTCAGGTACGCAGTCG,0.55,1.36,-0.177,0.561,-0.499,0.902,0.548,2.26,3.99,2.94
AGTCAAAGTTCACTAGGTAACTTAAGATTCAGCT,5.3,5.02,3.26,3.15,1.21,4.91,6.82,6.55,3.6,5.72
TCATATAGGTAATACAGGTGAAAGTCGGCATCTA,1.2,1.54,0.569,1.2,0.365,2.06,1.67,2.61,4.12,3.5
CAGCCTAGGTCAGGGCCAGGATAGGAGGAACGTT,1.84,0.87,-0.49,0.522,-1.06,2.04,0.835,1.15,-0.0382,0.556
TCTCAGAGGACACGAAGGTCAGAGCTTTCCAGAG,1.39,1.27,0.407,0.974,-0.749,2.07,0.696,2.01,3.02,2.45
GAAACAGGGTCAAGGCCAGAGTACGCGTATTGAT,7.06,4.18,-0.0634,3.92,-0.239,6.22,6.82,6.19,3.1,5.15
TAGCCTAGGTCATGAGCCAGTATACCACGCGAAC,4.38,3.4,0.262,2.43,0.0464,3.93,3.35,2.98,0.892,2.05
CCCACTGGGGCAGAAAGGTTACCATACCATCCGG,0.135,0.483,-0.148,0.675,-0.892,2.12,2.04,2.59,0.549,2.22
TCAGACAGGTGTAGGTAACTCAGGTACGCAGTCG,0.401,1.02,0.205,0.34,-0.0818,0.643,0.472,1.78,3.54,2.76
